# Bioassay records (PubChem BioAssay)
# Tau filament bind: qHTS Assay for Tau Filament Binding. Potency, µM (doses to about 57.1 µM), without a hit: top-dose activity change, negative = inhibition. recombinant tau filaments, thioflavin S fluorescence, 15 h; filaments grown with octadecylsulfate alongside compound. 2% of 71,000 active. Microtubule-associated protein tau (Homo sapiens), P10636;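 note: potency is the fitted concentration of half-maximal effect; % is set by controls: 0 for no effect and ±100 for the full control effect; actives lower thioflavin S fluorescence by blocking filaments or displacing dye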
#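 Assay mix: 1 uM His-tagged tau, 30 uM sodium octadecylsulfate, thioflavine S dye in HEPES/NaCl/DTT buffer. Compound is added prior to the inducer. Fluorescence after 15 h at 37 C.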
# ERK AVP block: qHTS Assay for Inhibitors of the ERK Signaling Pathway using a Homogeneous Screening Assay | Potency, µM (doses to about 57.5 µM), without a hit: at the top dose activity, negative = inhibition, most hits filed as inhibitors | 0.99% of 72,000 active | AID 995, 2007 | HEK293-V1b, vasopressin-stimulated pERK AlphaScreen; note: potency is the fitted concentration of half-maximal effect; % is set by controls: 0 for no effect and ±100 for the full control effect; nearly all actives have a fitted effect of over 55% in size
#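 qHTS, compounds titrated on V1b-expressing HEK293 cells. Preincubation 30 min at 37C, vasopressin 25 nM for 5 min, lysis 10 min, bead incubation 5 hr at room temperature.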
# CRE-bla Fsk: Cell signaling CRE-BLA (Fsk stim). AID 662, 2007. 2.5% of 71,000 active. Potency, µM (series often up to 38.2 µM), for inactives: at the top dose activity change, negative = inhibition, usual class: activators. CHO CRE-bla reporter (cAMP response element driving beta-lactamase), forskolin EC10, beta-lactamase ratio; active = well fitted activation curve with a large enough effect in the signal ratio, with a control signal flat, not every such curve was filed as active; inconclusive = small, poorly fitted or top-dose-only effect, or effect the other way, or a change in a side signal; the % refers to the signal ratio; note: potency is the fitted concentration of half-maximal effect; % of control where 0% means no effect
#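 Using CellSensor CRE-bla CHO cells in Opti-MEM with 0.5% dialyzed FBS, compounds were titrated with EC10 NKH 477 for 3 h at 37 °C. CCF4 ratio (460/530 nm) gave %Activity; AC50 derived.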
# TSHR agonist: qHTS Assay for Agonists of the Thyroid Stimulating Hormone Receptor. HEK293-CNG-TSHR cells (CNG channel as cAMP sensor), membrane potential dye, cAMP. AID 926, 2007. Potency, µM (series often up to 57.1 µM), inactives show top-dose activation, actives largely listed as activators. 0.48% of 73,000 active. Thyrotropin receptor (Homo sapiens), P16473; active = well fitted activation curve with a large enough effect in the main read-out, with a control signal flat, not every such curve was filed as active; inconclusive = small, poorly fitted or top-dose-only effect, or a change in a side signal; inactive = no such curve, though single readings can be large or run the other way; % of control where 0% means no effect;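 note: the control signal comes from parental cells without the receptor; potency is the fitted concentration of half-maximal effect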
# Target sequence (P16473 whole entry, looked up): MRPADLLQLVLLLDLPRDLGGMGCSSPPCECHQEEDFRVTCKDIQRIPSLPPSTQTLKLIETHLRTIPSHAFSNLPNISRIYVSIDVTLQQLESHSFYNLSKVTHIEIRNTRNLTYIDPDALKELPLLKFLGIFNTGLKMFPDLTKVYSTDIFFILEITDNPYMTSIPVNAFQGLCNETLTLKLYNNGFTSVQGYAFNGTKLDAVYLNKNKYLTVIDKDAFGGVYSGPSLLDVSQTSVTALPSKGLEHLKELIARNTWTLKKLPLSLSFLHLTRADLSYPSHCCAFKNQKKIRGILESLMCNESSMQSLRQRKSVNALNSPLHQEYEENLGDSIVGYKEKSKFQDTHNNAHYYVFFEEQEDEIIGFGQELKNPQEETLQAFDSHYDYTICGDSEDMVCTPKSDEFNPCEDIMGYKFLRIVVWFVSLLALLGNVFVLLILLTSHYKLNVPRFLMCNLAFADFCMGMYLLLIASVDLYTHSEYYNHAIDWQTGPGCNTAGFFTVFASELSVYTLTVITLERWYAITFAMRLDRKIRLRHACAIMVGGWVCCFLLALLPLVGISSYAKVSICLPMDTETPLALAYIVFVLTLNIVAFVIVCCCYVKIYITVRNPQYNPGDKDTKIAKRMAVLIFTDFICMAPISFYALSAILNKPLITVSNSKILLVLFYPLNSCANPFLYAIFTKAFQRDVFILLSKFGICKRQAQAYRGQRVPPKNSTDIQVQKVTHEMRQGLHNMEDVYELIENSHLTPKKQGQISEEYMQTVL
#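 cAMP rise detected as CNG-channel membrane depolarization by fluorescent dye (emission 590 nm), 30 min after compound, following 60 min dye loading containing 100 uM RO 20-1724 at room temperature. Cells: TSHR/CNG HEK 293, with parental CNG HEK 293 as control.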
# HEK293 cAMP ctrl: qHTS Assay for Agonists of the Thyroid Stimulating Hormone Receptor: Activators of Intracellular cAMP Concentrations in Parental HEK 293; parental HEK293 CNG cAMP sensor, membrane potential fluorescence; Potency, µM (series often up to 57.1 µM), inactives show at the highest dose activation, usual class: activators; 2.5% of 73,000 active; AID 938, 2007; note: potency is the fitted concentration of half-maximal effect; % of control where 0% means no effect; nearly all actives have a fitted effect of over 55% in size
#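 Parental HEK 293 cells stably expressing a cAMP-gated CNG channel were loaded with membrane potential dye containing 100 uM RO 20-1724 for 60 min. Compound added for 30 min; depolarization read as fluorescence intensity at 590 nm.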
# CHO via 24h: Cell Viability - CRE-beta lactamase CHO cell - 24 hr assay; shares compounds with CRE-bla Fsk; CRE-bla CHO viability, ATP luminescence, 24 h; activity, negative = viability loss, % at 46.1 µM; 120 tested, under 10 active
# CHO tox 40h: Cell Viability - CRE-beta lactamase CHO cell - 40 hr assay. Potency, µM, for inactives: max response, actives largely listed as inhibitors. shares compounds with CRE-bla Fsk. CRE-bla CHO viability, ATP luminescence, 40 h. 120 tested, under 10 active
# CREB luc CRC: Confirmation Concentration-Response Assay for Cell signaling CRE-BLA (Fsk stim) - HEK293 CREB Luciferase | shares compounds with CRE-bla Fsk | HEK293 CRE-luc2P, NKH477 EC10 potentiation, luminescence, 4 h | Potency, µM (series often up to 38.3 µM), for inactives: at the top dose activity, positive = activation, most hits filed as activators | 80% of 120 active | AID 907, 2007
# The depositor's hits bear a star; i = inactive; ? = inconclusive; . = no result given; [ ] = dose if it differs, or a comment. This is a sample that favours compounds with a hit; in the whole collection about 7.6% have one here. Unless noted, calls come from the whole dose curve; as a rule, active = well fitted curve in the direction sought with a large enough effect; inconclusive = small, poorly fitted or top-dose-only effect, or another doubt; inactive = no such curve, though single readings can be large; an effect the other way counts as inactive or inconclusive.
SMILES,Tau filament bind,ERK AVP block,CRE-bla Fsk,TSHR agonist,HEK293 cAMP ctrl,CHO via 24h,CHO tox 40h,CREB luc CRC
COC(=O)NC(CC(C)=O)c1ccc(Cl)cc1 (stereo not given),.,21%[11.5 µM],.,1%[11.4 µM],-1%[11.4 µM],.,.,.
C#C[C@@]1(O)CC[C@@H]2[C@@H]3CCC4=CC(=O)CC[C@@H]4[C@H]3CC[C@]21CC,6%[25.6 µM],-20%[25.7 µM],10%[17.1 µM],6%[25.6 µM],-5%[25.6 µM],.,.,.
C=C[C@H]1CN2CC[C@@H]1C[C@@H]2[C@@H](O)c1ccnc2ccc(OC)cc12,-6%,15%,-8%,.,.,.,.,.
Cc1ccc(-n2ncc3c(=O)[nH]c(SCC(=O)N4CCOCC4)nc32)cc1,4%,10%,19%,-2%,6%,4,2%,?
COc1cc2c(cc1OC)C(c1ccccc1)N(C(=O)c1ccco1)CC2 (stereo not given),-4%,-13%,?,?,?,.,.,.
COCCn1c(SCC(=O)N2CCCCC2)nc2ccccc2c1=O,0%,2%,8%,16%,20%,.,.,.
CCCN(CCC)CCNC(=O)c1cc2c(=O)n(C)c3ccccc3c2n1C,164%,-18%,19%,.,24%,-10,-11%,13µM*
CNc1cc(C)nc(-n2nc(C)cc2C)n1,9%,-14%,-5%,2%,14%,.,.,.
Cc1ccc2c(C)nc(Nc3nc(CSc4nnnn4-c4ccccc4)cc(=O)[nH]3)nc2c1,35%,-15%,?,26%,21%,-14,-29%,3.2µM*
Cc1cc(Nc2ccc3ccccc3c2)n2ncnc2n1,.,.,.,.,.,-17,-26%,-24%
COc1ccc(C(=O)O)cc1NS(=O)(=O)c1cccc2nsnc12,1%,15%,-6%,8%[11.4 µM],-2%,.,.,.
O=c1[nH]c(SCc2ccccc2Cl)nc2c1cnn2-c1ccccc1,269%,.,0.79µM*,9%,-5%,-19,-21%,6.3µM*
CCOc1cc(C2c3c(oc4cc(C)c(Cl)cc4c3=O)C(=O)N2Cc2ccco2)ccc1O (stereo not given),-5%,-10%,13µM*,26%,4%,-21,-25%,0.79µM*
CC(C)C[C@@H](CC(=O)N[C@@H](CCC(=O)O)CC(=O)O)NC(=O)[C@@H]1CCCC[C@H]1NC(=O)C[C@H](CCCN)NC(=O)C[C@H](Cc1ccccc1)NC(=O)[C@@H]1CNCC[C@H]1N,-6%,.,-9%,?,?,.,.,.
Nc1nc(SCCc2ccccc2)c2[nH]cnc2n1,-1%[11.4 µM],-7%[11.5 µM],-1%[7.6 µM],0%[11.4 µM],-7%[11.4 µM],.,.,.
CCCn1cnc2c(c1=O)c1nc3ccccc3nc1n2Cc1ccccc1OC,-18%,-12%,10%,3%,14%,.,.,.
COc1ccc(O[C@H]2C=C[C@@H](c3ccccc3)O[C@H]2CO/N=C(/C)CCC(=O)OC[C@@H]2O[C@H](C#Cc3ccccc3)C=C[C@@H]2Oc2ccc(C)cc2)cc1,.,8%[11.5 µM],.,10%[11.4 µM],1%[11.4 µM],.,.,.
Cc1ccc(C)c(N2CCN(S(=O)(=O)c3ccc4c(c3)OCCO4)CC2)c1,7%,-2%,6%,25µM*,29%,3,-17%,13µM*
CCn1cc(C(=O)Nc2ccc3c(c2)OCCO3)c2cc(OC)c(OC)cc2c1=O,3%,.,1.3µM*,1%,-2%,-8,-18%,0.71µM*
Cn1c(=O)n2n(c1=O)[C@H]1[C@H](O)[C@H]3O[C@@H]3/C(=N/OCc3ccccc3)[C@@H]1CC2,.,12%[11.5 µM],.,3%[11.4 µM],0%[11.4 µM],.,.,.
Fc1ccc(C2=Nn3c(Cc4ccccc4)nnc3SC2)cc1,8%,-17%,16%,8%,27%,-5,-10%,13µM*
Cn1nc(-c2ccc(N3CCOCC3)c(NS(=O)(=O)c3ccccc3)c2)c2ccccc2c1=O,4%,-17%,2µM*,32%,5%,?,?,?
C=CCn1c(SCC(=O)Nc2sccc2C(N)=O)nc2sc(C)c(C)c2c1=O,164%,10%,2µM*,21%,-8%,?,?,4µM*
O=S(=O)(NCc1cn2ccsc2n1)c1ccc2c(c1)OCCO2,-5%,10%,2%,12%[11.4 µM],-3%,.,.,.
Cc1nc(SCC(=O)N2CCCc3ccccc32)c2oc3ccccc3c2n1,-4%,-23%,0.5µM*,?,?,-17,-27%,4µM*
SMILES,Tau filament bind,ERK AVP block,CRE-bla Fsk,TSHR agonist,HEK293 cAMP ctrl,CHO via 24h,CHO tox 40h,CREB luc CRC
COc1ccc(Cc2nc(-c3ccc(Br)o3)no2)cc1OC,4%,-30%,?,.,27%,.,.,.
Nc1c[n+](N2CCOCC2)no1,-1%,-3%,?,-3%,-6%,.,.,.
CCN(CC)c1nc2ccccc2n2cnnc12,54%,-6%,13µM*,.,-7%,-11,?,13µM*
Cc1nn(-c2ccccc2)c2sc(C(=O)N3CCCCC3)cc12,18%,20%,3.2µM*,28%,24%,-18,?,10µM*
COC(=O)NC(c1cccc(F)c1)[C@]1(C(C)=O)CCCC1=O (stereo not given in full),.,-2%[11.5 µM],.,-2%[11.4 µM],-4%[11.4 µM],.,.,.
Cc1cc(-c2nnc3n2N=C(c2ccc(-c4ccccc4)cc2)CS3)n[nH]1,i,-8%,?,?,32µM*,-30,?,1.6µM*
COc1ccc(-c2nc(SC)n(C)c(=O)c2C#N)cc1OC,-1%,?,?,11%,2%,.,.,.
COc1cc(C2NC(=O)NC(C)=C2C(=O)OC(C)(C)C)ccc1OCC(N)=O (stereo not given),5%,-14%,-4%,-1%,1%,7,-2%,13µM*
Cn1c(C(=O)NCCCN2CCCC2=O)cc2c(=O)n(C)c3ccccc3c21,29%,?,4µM*,-5%,6%,-8,-21%,13µM*
O=S(=O)(c1cccc2nsnc12)N1CCCC1,-10%,-24%,-11%,-1%,7%,.,.,.
Fc1ccccc1OCCSc1nnnn1-c1ccccc1,4%,60%,6%,.,30%,.,.,.
COc1ccc2[nH]cc(CCNc3cc(-c4cccc(C#N)c4)ncn3)c2c1,-5%,-28%,?,-13%,-15%,.,.,.
CCOC(=O)COc1cc2c(C(=O)OCC)c(C)oc2cc1Br,86%,20%,21%,?,?,.,.,.
